Laboratory results: PubChem BioAssay (Tox21)
Records with an inconclusive call do not appear. The source made the active and inactive calls. Unless noted, the call rests on the fitted dose curve; in most records, active means well fitted curve in the direction sought with a large enough effect in the repeat runs; inconclusive means weak or mixed curves; inactive means no such curve, though single readings can be large; an effect the other way counts as inactive or inconclusive.

Assays:
[1] = qHTS assay to identify small molecule agonists of the vitamin D receptor (VDR) signaling pathway - cell viability counter screen (AID 743224); conditions: VDR-bla HEK293T viability, CellTiter-Glo luminescence, 16 h; series mostly up to 62.6 µM; further: nearly all actives have a fitted effect of over 50% in size
Summary of the method: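 In parallel with the bla FRET readout, cytotoxicity toward VDR-bla cells after 16 h compound exposure was assessed by CellTiter-Glo, with luminescence recorded after a 30 min room-temperature incubation.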

[2] = qHTS assay to identify small molecule antagonists of the vitamin D receptor (VDR) signaling pathway - cell viability counter screen (AID 743225); conditions: VDR-bla HEK293T viability, CellTiter-Glo luminescence, 16 h; series mostly up to 61 µM; further: nearly all actives have a fitted effect of over 50% in size
Summary of the method: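 Parallel cytotoxicity test: VDR-UAS-bla HEK 293T, 3 nM (final) 1-alpha,25-dihydroxyvitamin D3 with test compound, 16 h, 37C. Endpoint is CellTiter-Glo luminescence in the same wells.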

[3] = qHTS assay to identify small molecule agonists of the NFkB signaling pathway (AID 1159509; active means well fitted curve in the direction sought with a large enough effect in the signal ratio in the repeat runs, not every such curve was filed as active; the % refers to the signal ratio); conditions: NFkB-bla ME-180 cells, beta-lactamase FRET ratio, 5 h; series mostly up to 61 µM
Summary of the method: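 Readout: FRET fluorescence, 405 nm excitation, 460/530 nm emission; beta-lactamase expression disrupts FRET. Cells: ME-180 stably carrying NF-kB-driven bla reporter. Compound exposure 5 hr, 37 C, 5% CO2.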

[4] = qHTS assay to identify small molecule agonists of the endoplasmic reticulum stress response signaling pathway (AID 1159516; active means well fitted activation curve with a large enough effect in the signal ratio in the repeat runs, not every such curve was filed as active; the % refers to the signal ratio); conditions: ESRE-bla HeLa, ER stress beta-lactamase reporter, 5 h; series mostly up to 61 µM
Summary of the method: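 Beta-lactamase expression from the ER stress response element in HeLa reporter cells is quantified with the LiveBLAzer B/G FRET substrate, read at 405 nm excitation after 2 hr at room temperature, following 5 hr compound treatment at 37 C.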

[5] = qHTS assay to identify small molecule agonists of the endoplasmic reticulum stress response signaling pathway - cell viability counter screen (AID 1159517; calls by dose curve; further: nearly all actives have a fitted effect of over 50% in size); conditions: ESRE-bla HeLa viability, CellTiter-Glo luminescence, 5 h; series mostly up to 61 µM
Summary of the method: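 Cytotoxicity of test compounds toward ESRE-bla HeLa cells was assessed after 5 hr exposure. The luminescent CellTiter-Glo signal was measured 30 min after reagent addition.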

[6] = qHTS assay to identify small molecule agonists of the AP-1 signaling pathway - cell viability counter screen (AID 1159525; calls by dose curve; further: nearly all actives have a fitted effect of over 55% in size); conditions: ME-180 AP-1-bla cells viability, ATP luminescence, 5 h; series mostly up to 76.8 µM
Summary of the method: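 Each titration point was normalised to DMSO and tetra n-octyl ammonium bromide controls. The read was Cell Titer Glo luminescence after 30 min at RT, following 5 h compound exposure of ME-180 AP-1-bla cells at 37 °C.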

[7] = qHTS assay to identify small molecule agonists of the AP-1 signaling pathway (AID 1159526; calls by dose curve); conditions: ME-180 (cervical carcinoma) AP-1-bla reporter, beta-lactamase FRET ratio, 5 h; series mostly up to 76.8 µM
[8] = qHTS assay to identify small molecule agonists of the RXR signaling pathway - cell viability counter screen (AID 1159529); conditions: RXR-alpha-bla HEK293T viability, CellTiter-Glo, 16 h; series mostly up to 76.8 µM;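 further: HEK 293T cells carrying an RXR-alpha UAS beta-lactamase reporter; nearly all actives have a fitted effect of over 50% in size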
Summary of the method: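 In this parallel viability measure, GeneBLAzer RXR-alpha HEK 293T cells (2% charcoal-stripped FBS) were given a 5 hr preincubation, treated with compounds 16 hr at 37 C, and read by CellTiter-Glo luminescence.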

[9] = qHTS assay to identify small molecule antagonists of the retinoid acid receptor (RAR) signaling pathway - cell viability counter screen (AID 1159551); conditions: C3RL4 cells viability, ATP luminescence (CellTiter-Glo), 6 h; series mostly up to 92.4 µM; further: nearly all actives have a fitted effect of over 35% in size
Summary of the method: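 Viability of C3RL4 cells is quantified from ATP by luminescence after 6 h treatment at 37 C with compounds and 1 uM retinol.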

[10] = qHTS assay to identify small molecule antagonists of the estrogen related receptor (ERR) signaling pathway - cell viability counter screen (AID 1224818); conditions: ERR reporter cell line viability counter screen; series mostly up to 46.1 µM;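 further: viability measured after 17.5 h of compound exposure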
Summary of the method: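 Cytotoxicity check run alongside the ERR antagonist screen: cells exposed to test compounds 17.5 h at 37 C, viability taken as CellTiter-Fluor fluorescence intensity.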

[11] = qHTS assay to identify small molecule antagonists of the estrogen related receptor signaling pathway with the pleiotropic PPARgamma coactivator (PGC) cell viability counter screen (AID 1224822;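 further: viability read after 17.5 h compound exposure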); conditions: ERR/PGC reporter cell line viability counter screen; series mostly up to 46.1 µM
Summary of the method: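 Viable cell signal (CellTiter-Fluor, 30 min, 37 C/5% CO2) was measured in PGC/ERR cells after a 17.5 h compound incubation.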

[12] = qHTS assay to identify small molecule antagonists of the retinoid-related orphan receptor gamma (ROR-gamma) signaling pathway - cell viability counter screen (AID 1159520); conditions: Tet-on RORgamma CHO cells viability, ATP luminescence, 16 h; series mostly up to 92.4 µM; further: nearly all actives have a fitted effect of over 50% in size
Summary of the method: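 Tet-on ROR gamma CHO cells (1,000/well) were plated 4 hr, given compounds in DMSO for 2 hr at 37 C, then induced with 1 uM final doxycycline for 16 hr. Viability was read as ATP by CellTiter-Glo luminescence after 30 min.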

[13] = biological target: Nuclear receptor ROR-gamma (Homo sapiens) (UniProt P51449); test: qHTS assay to identify small molecule antagonists of the retinoid-related orphan receptor gamma (ROR-gamma) signaling pathway (AID 1159521); conditions: Tet-on RORgamma CHO cells, RORE-luciferase, 16 h; series mostly up to 92.4 µM
Summary of the method: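 Decreased RORE-driven luciferase luminescence indicates antagonism. Tet-on RORγ CHO cells received compound, then 1 uM final doxycycline 2 h later; signal read after 16 h incubation.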

[14] = biological target: Retinoic acid receptor RXR-alpha (Homo sapiens) (UniProt P19793); test: qHTS assay to identify small molecule agonists of the RXR signaling pathway (AID 1159527; calls by dose curve; further: nearly all actives have a fitted effect of over 35% in size); conditions: HEK293T RXRa-UAS-bla, beta-lactamase ratio, 16 h; series mostly up to 76.8 µM
Chain of Retinoic acid receptor RXR-alpha (Homo sapiens) (P19793 whole entry, looked up): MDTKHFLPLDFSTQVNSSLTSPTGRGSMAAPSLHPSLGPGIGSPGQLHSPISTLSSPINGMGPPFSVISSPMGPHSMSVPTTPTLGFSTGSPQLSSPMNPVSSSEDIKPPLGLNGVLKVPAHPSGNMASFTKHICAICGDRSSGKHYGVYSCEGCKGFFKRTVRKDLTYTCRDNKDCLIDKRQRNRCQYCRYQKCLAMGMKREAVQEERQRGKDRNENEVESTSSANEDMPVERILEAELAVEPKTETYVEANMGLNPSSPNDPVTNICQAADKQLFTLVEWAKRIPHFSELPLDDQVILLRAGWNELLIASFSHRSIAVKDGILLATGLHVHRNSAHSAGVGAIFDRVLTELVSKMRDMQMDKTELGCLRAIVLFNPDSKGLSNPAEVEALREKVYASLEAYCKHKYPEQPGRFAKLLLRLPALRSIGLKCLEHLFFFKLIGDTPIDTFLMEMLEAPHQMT
Summary of the method: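 16 hr incubation of compound-treated RXR-alpha-UAS-bla HEK 293T cells (2% charcoal-stripped FBS, 37 C) preceded a 2 hr room-temperature LiveBLAzer FRET substrate step and blue/green fluorescence measurement.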

[15] = qHTS assay to identify small molecule antagonists of the retinoic acid receptor (RAR) signaling pathway (AID 1159552; further: nearly all actives have a fitted effect of over 50% in size); conditions: C3RL4 RARE luciferase reporter, retinol-stimulated, 6 h; series mostly up to 92.4 µM
Summary of the method: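 C3RL4 RARE-luc cells, overnight plating; retinol 1 uM final added right after compound; 6 hr 37 C; luciferase read at 30 min RT.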

[16] = qHTS assay to identify small molecule agonists of the retinoic acid receptor (RAR) signaling pathway (AID 1159553); conditions: C3RL4 RARE luciferase reporter, agonist, 6 h; series mostly up to 73.3 µM
Summary of the method: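 Compounds dissolved in DMSO were pinned onto C3RL4 cells seeded the previous day, and plates were held 6 hr at 37 C. RARE-driven luciferase output was then read by luminescence.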

Measured: Potency

C[C@]12CC[C@@H]3c4ccc(O)cc4CC[C@H]3[C@@H]1CCC2=O
inactive: [1] | [2] | [3] | [4] | [5] | [6] | [7] | [8] | [9] | [10] | [11]

OCCCc1ccccc1
inactive: [1] | [2] | [3] | [5] | [12] | [13] | [6] | [7] | [14] | [8] | [9] | [15] | [16]

O=c1c(-c2ccc(O)cc2)coc2cc(O)cc(O)c12
inactive: [1] | [2] | [3] | [4] | [5] | [13] | [6] | [7] | [8] | [9] | [15] | [10] | [11]

O=C(O)Cc1cccc2ccccc12
inactive: [1] | [2] | [3] | [5] | [13] | [6] | [7] | [8] | [9] | [10] | [11]

O=C1CCCCCN1
inactive: [1] | [2] | [3] | [4] | [5] | [13] | [6] | [7] | [8] | [9] | [15] | [16]

NC(=O)N1c2ccccc2C=Cc2ccccc21
inactive: [1] | [2] | [3] | [4] | [5] | [13] | [6] | [7] | [8] | [9] | [15] | [16] | [10] | [11]

Cc1cnc(NC(=O)C2=C(O)c3ccccc3S(=O)(=O)N2C)s1
inactive: [3] | [5] | [12] | [13] | [6] | [7] | [8] | [9] | [15] | [10] | [11]

CCCCOC(=O)CCCCCCCCC(=O)OCCCC
inactive: [1] | [2] | [3] | [5] | [13] | [6] | [7] | [14] | [8] | [9] | [15]

CC(=O)/C=C/C1=C(C)CCCC1(C)C
inactive: [1] | [2] | [5] | [12] | [13] | [6] | [7] | [14] | [8] | [9]

COCC(C)N (configuration not stated)
inactive: [1] | [2] | [3] | [5] | [13] | [6] | [7] | [14] | [8] | [9] | [15] | [16]

CCCCNC(=O)NS(=O)(=O)c1ccc(N)cc1
inactive: [1] | [2] | [3] | [5] | [12] | [13] | [6] | [7] | [8] | [9] | [15] | [16]

Cc1cccc2ccccc12
inactive: [1] | [2] | [3] | [4] | [5] | [13] | [6] | [7] | [14] | [8] | [9] | [15]
